# Source: PubChem BioAssay
# Values joined by “and” are separate entries in the source; they are usually repeats but may differ in a detail not shown here. Equal entries are not always repeated. Results filed as inconclusive are left out. Active and inactive are the calls of the source. Unless noted, the limit is not given here; nearly all actives have AC50 up to about 30 µM.
# Key:
# [1] = viability loss in pontine glioma line – cell-based, JHH-DIPG-1, MIPE4.0, CellTiter-Glo, qHTS, dose response (AID 1347062; cut-off not given, nearly all actives have AC50 up to about 27 µM;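 as to AC50: cells exposed to compound for two days before readout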); conditions: JHH-DIPG-1 viability, CellTiter-Glo ATP luminescence
# [2] = viability loss in pontine glioma line – cell-based, SU-DIPG-IV, MIPE4.0, CellTiter-Glo, qHTS, dose response (AID 1347063); conditions: CellTiter-Glo ATP luminescence;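 also: compound exposure lasted 48 hours before the viability readout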
# [3] = growth inhibition of DIPG cells – cell-based, MIPE4.0 library, CellTiter-Glo luminescence, qHTS (AID 1347066); conditions: SU-DIPG-VI viability, CellTiter-Glo ATP luminescence;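 also: cells exposed to compound for 48 hours before readout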
# [4] = growth inhibition of DIPG cells – cell-based, MIPE5.0 library, qHTS (AID 1347068; cut-off not given, nearly all actives have IC50 up to about 30 µM;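 also: cells exposed to compound for 48 hours before viability readout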); conditions: SU-DIPG-XXV viability
# [5] = viability loss with induced miR-34 in A549 – imaging, A549 dox-inducible miR-34, nuclei and caspase counts, primary screen (AID 1347080;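 active = compounds whose cell count with miR-34 switched on is under 0.7 times the count with it off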); conditions: A549 miR-34 inducible, Hoechst nuclei count, 48 h
# [6] = compounds altering HSF1 focus formation in cells – imaging, Selleck Cancer Library (AID 1347162; in the data active = plate-normalised HSF1 focus index below about 0.46); conditions: human cells, HSF1 nuclear foci imaging, at 10 µM; SSMD: measured here: HSF1 foci SSMD mean; cell count: measured here: cell number; plate-normalised HSF1 focus index: stronger effect = lower value
# [7] = MELAS cybrid and Rieske KO viability enhancers – cell-based, MELAS cybrids, Rieske KO mouse fibroblasts, CellTiter-Glo, primary screen (AID 1508586;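 active = mean z-score across replicates of 1.96 or higher in either the MELAS or the Rieske mutant cell line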;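 also: z relative to plate mean and SD of compound and empty wells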); conditions: low glucose
compound,measurement,setting,value
C=CC(=O)Nc1cc(NC(=O)c2ccc(C)c(NC(=O)c3ccno3)c2)cc(C(F)(F)F)c1,AC50,[1],16.6 µM (active)
same,AC50,[2],18.7 µM (active)
same,AC50,[3],16.6 µM (active)
CC(O)[C@@H]1NC(=O)[C@H](CCCCN)NC(=O)[C@@H](Cc2c[nH]c3ccccc23)NC(=O)[C@H](Cc2ccccc2)NC(=O)[C@@H](NC(=O)[C@H](N)Cc2ccccc2)CSSC[C@@H](C(=O)N[C@H](CO)[C@@H](C)O)NC1=O (some centres undefined),outcome,[1],inactive
same,outcome,[2],inactive
same,outcome,[3],inactive
Nc1nc(N)c(N=O)c(OCC2CCCCC2)n1,AC50,[1],14.8 µM (active)
same,AC50,[2],4.69 µM (active)
same,AC50,[3],14.8 µM (active)
same,IC50,[4],14.8 µM (active)
same,fold change,"[5]; stronger effect = lower value, cell number ratio, induced over uninduced",0.992 (inactive) and 0.824 (inactive)
same,fold change,[5]; measured here: relative caspase fold change +Dox/-Dox,0.923 and 0.352
same,cell count,"[5]; measured here: total cells with miR-34 induction, stronger effect = lower value",8650 and 6730
same,cell count,[5]; measured here: total cells without miR-34 induction,8720 and 8160
same,SSMD,[6],2.32
same,cell count,[6],6960
same,plate-normalised HSF1 focus index,[6],1.14 (inactive)
same,z-score,"[7]; MELAS cybrid survival, CellTiter-Glo 48 h, stronger effect = higher value",-0.213 (inactive)
same,z-score,"[7]; Rieske KO mouse fibroblast survival, CellTiter-Glo 72 h",-2.45
